For 29 molecules, Potency results are on record in PubChem BioAssay (NCATS).

SMILES strings stand for the structures. Results filed as inconclusive are left out. A call without a number means that no potency is given here. The source made the active and inactive calls. Calls follow the shape of the dose curve; as a rule, active = well fitted cell-killing curve with a large enough effect; inconclusive = small, poorly fitted or top-dose-only effect, or effect the other way; inactive = no such curve, though single readings can be large or run the other way.
Potency is read from the fitted curve at half-maximal effect.

One assay in a line: Quantitative High-Throughput drug screen in 47 multiple myeloma cell lines against the NCATS MIPE library collection: KMS12BM_JCRB cell viability assay (AID 1918971). Also: nearly all actives have a fitted effect of over 35% in size. As to conditions: KMS12BM myeloma viability, CellTiter-Glo ATP, 48 h; series mostly up to 45.8 µM. In outline: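 Relative luminescence from CellTiter-Glo served as the viability signal, referenced to DMSO-treated (100%) and cell-free medium (0%) controls. Treatment lasted 48 hours at 37C with 500 cells per well.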
For `Cc1ccc(C(=O)Nc2ccc(S(=O)(=O)O)c3cc(S(=O)(=O)O)cc(S(=O)(=O)O)c23)cc1NC(=O)c1cccc(NC(=O)Nc2cccc(C(=O)Nc3cc(C(=O)Nc4ccc(S(=O)(=O)O)c5cc(S(=O)(=O)O)cc(S(=O)(=O)O)c45)ccc3C)c2)c1`, the Potency entry is “inactive”.
The same measure, in the same setting: next, `CC(C)C(=O)Nc1ccc([N+](=O)[O-])c(C(F)(F)F)c1`: “inactive”.
Take `COC(=O)Nc1nc2ccc(C(=O)c3cccs3)cc2[nH]1`: the Potency is 0.0026 µM (active).
On the same count and under the same terms, the value for `Cc1ccccc1N1C(=O)c2cc(S(N)(=O)=O)c(Cl)cc2NC1C` (centres undefined) was “inactive”; that for `CC12CC3CC(C)(C1)CC(N)(C3)C2` was “inactive”; that for `O=C(c1ccc(F)cc1)C1CCN(CCn2c(=O)[nH]c3ccccc3c2=O)CC1` was “inactive”.
Same read-out and setting: next, `OCCN(CCO)c1nc(N2CCCCC2)c2nc(N(CCO)CCO)nc(N3CCCCC3)c2n1`: 26.4 µM (active).
On the same count and under the same terms, the value for `NCCCCCC(=O)O` was “inactive”; that for `Clc1ccc(C(c2ccccc2Cl)C(Cl)Cl)cc1` (centres undefined) was 18.7 µM (active).
Turning to `Clc1ccccc1C(c1ccccc1)(c1ccccc1)n1ccnc1`, the Potency was 16.6 µM (active).
Still for that read-out and setting: next, `C[C@@H]1CC(=O)NN=C1c1ccc(NN=C(C#N)C#N)cc1`: 18.7 µM (active); `Fc1ccc([C@@H]2CCNC[C@H]2COc2ccc3c(c2)OCO3)cc1`: 14.8 µM (active).
The same measure, in the same setting: the value for `O=C1Cc2cc(CCN3CCN(c4nsc5ccccc45)CC3)c(Cl)cc2N1` was 20.9 µM (active); that for `Cc1cc(C(C)(C)C)c(O)c(C)c1CC1=NCCN1` was “inactive”.
Same read-out and setting: next, `NCCS(=O)(=O)O`: “inactive”; `CN(C)c1nc(N(C)C)nc(N(C)C)n1`: “inactive”.

A short description of the next assay: Quantitative High-Throughput drug screen in 47 multiple myeloma cell lines against the NCATS MIPE library collection: KMS12PE_JCRB cell viability assay (AID 1918972). Also: nearly all actives have a fitted effect of over 30% in size. The note with it: KMS12PE myeloma viability, CellTiter-Glo ATP, 48 h; series mostly up to 45.8 µM. In outline: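 Approved and investigational drugs from MIPE 4.0 were added by pin tool to 500 cells per well. After 48 hours at 37C, ATP-based CellTiter-Glo luminescence indicated remaining viability.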
For the molecule `O=c1c(-c2ccc(O)cc2)coc2cc(O)cc(O)c12`, the Potency was 2.64 µM (active).
`CCCCc1oc2ccccc2c1C(=O)c1cc(I)c(OCCN(CC)CC)c(I)c1`: the Potency was 26.4 µM (active).
On the same count and under the same terms, next, `CCOC(=O)c1ncn2c1CN(C)C(=O)c1cc(F)ccc1-2`: “inactive”; `CC(C)(Oc1ccc(C2CC2(Cl)Cl)cc1)C(=O)O` (centres undefined): “inactive”; `COc1cc2nc(N3CCN(C(=O)C4COc5ccccc5O4)CC3)nc(N)c2cc1OC` (centres undefined): 5.9 µM (active).
The same measure, in the same setting: the value for `CN1CCN2c3ccccc3Cc3ccccc3C2C1` (centres undefined) was 18.7 µM (active); that for `CN1C(C(=O)Nc2ccccn2)=C(O)c2ccccc2S1(=O)=O` was “inactive”; that for `NCCc1cnc[nH]1` was “inactive”.
Still for that read-out and setting: next, `Cn1c(=O)c2c(ncn2C)n(C)c1=O`: “inactive”; `CC1(CN2CCC(n3c(=O)[nH]c4ccccc43)CC2)OCc2ccccc2-n2cccc21` (centres undefined): “inactive”; `CCC1(C)CC(=O)NC1=O` (centres undefined): “inactive”.
Consider `Cc1cnc(C(=O)NCCc2ccc(S(=O)(=O)NC(=O)NC3CCCCC3)cc2)cn1`, for which the Potency is 14.8 µM (active).
The same measure, in the same setting: the value for `CC(C)(C)C(=O)Oc1ccc(S(=O)(=O)Nc2ccccc2C(=O)NCC(=O)O)cc1` was “inactive”.
Consider `Cc1ccc(C(=O)Nc2ccc(S(=O)(=O)O)c3cc(S(=O)(=O)O)cc(S(=O)(=O)O)c23)cc1NC(=O)c1cccc(NC(=O)Nc2cccc(C(=O)Nc3cc(C(=O)Nc4ccc(S(=O)(=O)O)c5cc(S(=O)(=O)O)cc(S(=O)(=O)O)c45)ccc3C)c2)c1`, for which the Potency entry is “inactive”.
The same measure, in the same setting: next, `CC(C)C(=O)Nc1ccc([N+](=O)[O-])c(C(F)(F)F)c1`: 13.2 µM (active); `O=C(c1ccc(F)cc1)C1CCN(CCn2c(=O)[nH]c3ccccc3c2=O)CC1`: “inactive”; `OCCN(CCO)c1nc(N2CCCCC2)c2nc(N(CCO)CCO)nc(N3CCCCC3)c2n1`: 23.5 µM (active).
Still for that read-out and setting: next, `Clc1ccccc1C(c1ccccc1)(c1ccccc1)n1ccnc1`: 7.43 µM (active); `C[C@@H]1CC(=O)NN=C1c1ccc(NN=C(C#N)C#N)cc1`: “inactive”; `Fc1ccc([C@@H]2CCNC[C@H]2COc2ccc3c(c2)OCO3)cc1`: “inactive”.
Turning to `Cc1cc(C(C)(C)C)c(O)c(C)c1CC1=NCCN1`, the Potency result is “inactive”.
Regarding `NCCS(=O)(=O)O`, the Potency result is “inactive”.
Same read-out and setting: the value for `CN(C)c1nc(N(C)C)nc(N(C)C)n1` was “inactive”.
